“And” between values parts separate entries of the source, which are not always exact repeats. Equal values may be shown once. Results filed as inconclusive are left out. Some structures have more than one record in an assay (separate samples or runs), and their calls can disagree. The source made the active and inactive calls. The calls were made as follows: active = hit-call score of the fitted dose curve at least 0.9, where 1 is the maximum; inconclusive = response in the unintended direction; inactive = score below 0.9.
Legend:
[1] = tested on: turtle Estrogen Receptor (ERa), gene 101933533; experiment: ATG_trERa_XSP2: Attagene TRANS-FACTORIAL Multi-Species (XSP2) HepG2 Assay for turtle Estrogen Receptor (ERa) (AID 2283812);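 also: human HepG2 liver cells transiently expressing turtle ERa-Gal4 chimeric receptor; actives raise reporter signal above DMSO so AC50 reflects agonist activity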
In short: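 HepG2 cells transiently transfected with GAL4-UAS reporter units expressing turtle ERa-Gal4 chimera. Reporter mRNA measured after 24 h dosing by RT-PCR, fluorescent labelling and capillary electrophoresis; gain of signal fitted versus DMSO.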

[2] = target: GAL4 Transcription Factor (Internal Marker), GAL4 (gene 855828) (UniProt P04386); experiment: ATG_GAL4_XSP2: Attagene TRANS-FACTORIAL Multi-Species (XSP2) HepG2 Assay for GAL4 Transcription Factor (Internal Marker) (AID 2283814);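 also: GAL4 reporter mRNA background control in MRTU transfected cells not a receptor target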
In short: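 HepG2 cells transiently transfected with GAL4-UAS reporter units, stimulated with 3 nM 6-alpha-fluorotestosterone plus 1.5 nM norgestrel, dosed 24 h. Reporter mRNA by RT-PCR/capillary electrophoresis; gain-of-signal fit versus DMSO, background control.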

[3] = target: zebrafish Estrogen Receptor (ER1), esr1 (gene 259252) (UniProt P57717); experiment: ATG_zfER1_XSP2: Attagene TRANS-FACTORIAL Multi-Species (XSP2) HepG2 Assay for zebrafish Estrogen Receptor (ER1) (AID 2283816)
In short: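 HepG2 cells transiently transfected with a GAL4-UAS reporter and a chimeric zebrafish ER1-Gal4 construct, dosed 24 h. Reporter mRNA quantified by RT-PCR, labelling, HpaI digestion and capillary electrophoresis, relative to DMSO.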

[4] = target: chicken Estrogen Receptor (ERa), ESR1 (gene 396099) (UniProt P06212); experiment: ATG_chERa_XSP2: Attagene TRANS-FACTORIAL Multi-Species (XSP2) HepG2 Assay for chicken Estrogen Receptor (ERa) (AID 2283817);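 also: actives raise reporter signal above DMSO so AC50 reflects ER activation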
In short: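 HepG2 cells transiently transfected with multiplexed GAL4-UAS reporter units expressing chimeric chicken ERa-Gal4; 24 h compound exposure. Reporter mRNA measured by RT-PCR with 6-FAM labelling, HpaI digestion and capillary electrophoresis; gain-of-signal fitted versus DMSO.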

[5] = tested on: zebrafish Estrogen Receptor (ER2a), gene 317734; experiment: ATG_zfER2a_XSP2: Attagene TRANS-FACTORIAL Multi-Species (XSP2) HepG2 Assay for zebrafish Estrogen Receptor (ER2a) (AID 2283818);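 also: hits raise reporter mRNA so AC50 reflects activation of zebrafish ER2a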
In short: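 HepG2 cells transiently transfected with GAL4-UAS reporter units and chimeric zebrafish ER2a-Gal4, exposed 24 h; medium contains 3 nM 6-alpha-fluorotestosterone and 1.5 nM norgestrel. Reporter mRNA quantified by RT-PCR, HpaI digestion, capillary electrophoresis; gain versus DMSO.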

[6] = tested on: frog Estrogen Receptor (ER), gene 398734; experiment: ATG_frER1_XSP2: Attagene TRANS-FACTORIAL Multi-Species (XSP2) HepG2 Assay for frog Estrogen Receptor (ER) (AID 2283821);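 also: hits raise reporter mRNA above DMSO baseline so potency means agonist or activator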
In short: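 HepG2, transient MRTU transfection, chimeric NR-GAL4/UAS reporters; 24 h compound exposure, 24-well. Readout: reporter mRNA via RT-PCR + capillary electrophoresis, fluorescence. Positive fit vs DMSO baseline.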

[7] = ATG_M_19_XSP2: Attagene TRANS-FACTORIAL Multi-Species (XSP2) HepG2 Assay for M32 Transcription Factor (Internal Marker) (AID 2283822)
In short: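 Internal background marker in a multi-species nuclear receptor TRANS panel: transfected HepG2 cells exposed 24 h, with 3 nM 6-alpha-fluorotestosterone and 1.5 nM norgestrel present. Readout is RT-PCR of reporter transcripts resolved by capillary electrophoresis, gain-of-signal versus DMSO.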

[8] = tested on: zebrafish Estrogen Receptor (ER2b), gene 317733; experiment: ATG_zfER2b_XSP2: Attagene TRANS-FACTORIAL Multi-Species (XSP2) HepG2 Assay for zebrafish Estrogen Receptor (ER2b) (AID 2283823);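 also: fitted upward as reporter gain over DMSO so potency reflects activation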
In short: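 Transfect HepG2 with GAL4-UAS reporter constructs; dose chemicals, 24 h; isolate RNA, RT-PCR, FAM-label, HpaI digest; capillary electrophoresis. Gain-of-signal vs DMSO.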

[9] = ATG_M_32_XSP2: Attagene TRANS-FACTORIAL Multi-Species (XSP2) HepG2 Assay for M19 Transcription Factor (Internal Marker) (AID 2283826)
In short: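 Read-out: fluorescent reporter mRNA fragments resolved by capillary electrophoresis after RT-PCR, gain-of-signal versus DMSO baseline. Cells were human HepG2 carrying transfected multi-reporter units, exposed 24 h. Medium contained 3 nM 6-alpha-fluorotestosterone plus 1.5 nM norgestrel.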

[10] = target: Estrogen receptor (Homo sapiens) (UniProt P03372); experiment: ATG_hERa_XSP2: Attagene TRANS-FACTORIAL Multi-Species (XSP2) HepG2 Assay for human Estrogen Receptor (ERa) (AID 2283827)
In short: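 HepG2 cells transiently transfected with multiplexed GAL4-UAS reporters driven by chimeric receptor-Gal4 proteins, dosed 24 h with 3 nM 6-alpha-fluorotestosterone and 1.5 nM norgestrel present. Reporter mRNA by RT-PCR and capillary electrophoresis; gain-of-signal fit versus DMSO.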

[11] = tested on: frog Estrogen Receptor (ER2), gene 100174814; experiment: ATG_frER2_XSP2: Attagene TRANS-FACTORIAL Multi-Species (XSP2) HepG2 Assay for frog Estrogen Receptor (ER2) (AID 2283828)
In short: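 Human liver HepG2, transient MRTU transfection (TRANS format, exogenous NR–Gal4). 24 h cpd exposure. Total RNA → RT → PCR → FAM label → HpaI cut → CE. Positive direction vs DMSO.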

[12] = target: zebrafish Thyroid Hormone Receptor beta (TRb), thrb (gene 30607) (UniProt Q9PVE4); experiment: ATG_zfTRb_XSP1: Attagene TRANS-FACTORIAL Multi-Species (XSP1) HepG2 Assay for zebrafish Thyroid Hormone Receptor beta (TRb) (AID 2283809)
In short: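 HepG2 cells transiently transfected with multiplexed GAL4-UAS reporter units expressing chimeric zebrafish TRb–Gal4. Dosed 24 h with 3 nM 6-alpha-fluorotestosterone present; reporter mRNA measured by RT-PCR, HpaI digestion and capillary electrophoresis; gain of signal versus DMSO.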

[13] = ATG_XTT_Cytotoxicity_XSP1: Cytotoxicity Assessment in the Attagene TRANS-FACTORIAL Multi-Species (XSP1) HepG2 Assay (AID 2283810)
In short: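 XTT viability readout taken at 24 hours post-dosing in HepG2 liver cells co-treated with 3 nM 6-alpha-fluorotestosterone. Signal loss relative to DMSO controls reflects cytotoxicity.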

[14] = ATG_M_06_XSP2: Attagene TRANS-FACTORIAL Multi-Species (XSP2) HepG2 Assay for M06 Transcription Factor (Internal Marker) (AID 2283811);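 also: hits are increases in signal above the DMSO baseline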
In short: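 HepG2 cells transiently transfected with GAL4-UAS multi-reporter constructs, dosed 24 h with 3 nM 6-alpha-fluorotestosterone plus 1.5 nM norgestrel present to stimulate androgen receptor. Reporter mRNA quantified by RT-PCR, 6-FAM labelling, HpaI digestion and capillary electrophoresis; gain-of-signal fitted versus DMSO baseline.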

[15] = target: Estrogen receptor beta (Homo sapiens) (UniProt Q92731); experiment: ATG_hERb_XSP2: Attagene TRANS-FACTORIAL Multi-Species (XSP2) HepG2 Assay for human Estrogen Receptor (ERb) (AID 2283813);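 also: actives raise reporter mRNA above DMSO so AC50 reflects agonist induction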
In short: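 HepG2 cells transiently transfected with GAL4-UAS reporter units and chimeric human ERb-Gal4, 24 h exposure. Reporter mRNA quantified by RT-PCR with FAM labelling, HpaI digestion and capillary electrophoresis; gain of signal versus DMSO.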

[16] = tested on: turtle Androgen Receptor (AR), gene 101947425; experiment: ATG_trAR_XSP2: Attagene TRANS-FACTORIAL Multi-Species (XSP2) HepG2 Assay for turtle Androgen Receptor (AR) (AID 2283815);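 as to AC50: potency for gain of reporter signal meaning activation above DMSO baseline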
In short: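 HepG2 cells transiently transfected with GAL4-UAS reporter units for chimeric NR-Gal4 receptors; 24 h dosing in presence of 3 nM 6-alpha-fluorotestosterone and 1.5 nM norgestrel. Reporter mRNA by RT-PCR and capillary electrophoresis, gain of signal versus DMSO.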

[17] = tested on: chicken Androgen Receptor (AR), gene 422165; experiment: ATG_chAR_XSP2: Attagene TRANS-FACTORIAL Multi-Species (XSP2) HepG2 Assay for chicken Androgen Receptor (AR) (AID 2283819);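 also: hits raise reporter mRNA above DMSO so potency is for activation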
In short: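 HepG2 cells transiently transfected with chicken AR–GAL4 chimeric reporter constructs, stimulated with 3 nM 6-alpha-fluorotestosterone plus 1.5 nM norgestrel, dosed 24 h. Reporter mRNA quantified by RT-PCR and capillary electrophoresis; gain of signal fitted versus DMSO.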

Sequence of chicken Estrogen Receptor (ERa), ESR1 (gene 396099) (P06212 whole entry, looked up, the tested form may be a part): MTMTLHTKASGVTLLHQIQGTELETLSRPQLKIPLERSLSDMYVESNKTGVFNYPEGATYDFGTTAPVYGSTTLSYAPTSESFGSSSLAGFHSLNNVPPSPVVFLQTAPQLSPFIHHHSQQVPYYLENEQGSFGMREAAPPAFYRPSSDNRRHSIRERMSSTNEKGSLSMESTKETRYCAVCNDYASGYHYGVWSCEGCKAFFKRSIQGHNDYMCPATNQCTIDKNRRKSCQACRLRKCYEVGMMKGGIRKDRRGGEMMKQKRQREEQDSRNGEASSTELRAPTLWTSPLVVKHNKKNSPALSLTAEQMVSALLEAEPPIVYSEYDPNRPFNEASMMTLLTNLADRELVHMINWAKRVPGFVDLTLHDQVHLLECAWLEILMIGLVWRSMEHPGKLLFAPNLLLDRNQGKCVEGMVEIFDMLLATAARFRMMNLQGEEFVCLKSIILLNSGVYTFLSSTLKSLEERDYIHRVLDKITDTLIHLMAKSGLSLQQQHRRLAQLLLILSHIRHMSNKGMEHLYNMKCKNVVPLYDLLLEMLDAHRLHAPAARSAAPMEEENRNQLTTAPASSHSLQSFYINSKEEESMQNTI
Sequence of zebrafish Estrogen Receptor (ER1), esr1 (gene 259252) (P57717 whole entry, looked up, the tested form may be a part): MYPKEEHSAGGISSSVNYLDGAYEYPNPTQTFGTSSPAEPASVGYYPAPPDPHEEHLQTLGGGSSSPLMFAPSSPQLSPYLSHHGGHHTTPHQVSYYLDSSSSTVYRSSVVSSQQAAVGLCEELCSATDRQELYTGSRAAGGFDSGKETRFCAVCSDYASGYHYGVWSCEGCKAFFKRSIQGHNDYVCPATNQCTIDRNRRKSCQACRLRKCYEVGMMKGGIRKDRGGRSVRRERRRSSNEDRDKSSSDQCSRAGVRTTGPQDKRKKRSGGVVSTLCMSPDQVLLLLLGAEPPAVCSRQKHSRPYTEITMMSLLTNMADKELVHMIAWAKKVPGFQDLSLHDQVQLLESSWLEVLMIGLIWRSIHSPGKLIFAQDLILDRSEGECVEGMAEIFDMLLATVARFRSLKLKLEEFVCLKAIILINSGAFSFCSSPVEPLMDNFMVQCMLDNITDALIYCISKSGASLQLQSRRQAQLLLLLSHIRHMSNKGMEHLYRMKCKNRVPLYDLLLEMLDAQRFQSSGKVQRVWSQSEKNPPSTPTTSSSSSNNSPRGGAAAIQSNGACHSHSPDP
Sequence of Estrogen receptor (Homo sapiens) (P03372 whole entry, looked up, the tested form may be a part): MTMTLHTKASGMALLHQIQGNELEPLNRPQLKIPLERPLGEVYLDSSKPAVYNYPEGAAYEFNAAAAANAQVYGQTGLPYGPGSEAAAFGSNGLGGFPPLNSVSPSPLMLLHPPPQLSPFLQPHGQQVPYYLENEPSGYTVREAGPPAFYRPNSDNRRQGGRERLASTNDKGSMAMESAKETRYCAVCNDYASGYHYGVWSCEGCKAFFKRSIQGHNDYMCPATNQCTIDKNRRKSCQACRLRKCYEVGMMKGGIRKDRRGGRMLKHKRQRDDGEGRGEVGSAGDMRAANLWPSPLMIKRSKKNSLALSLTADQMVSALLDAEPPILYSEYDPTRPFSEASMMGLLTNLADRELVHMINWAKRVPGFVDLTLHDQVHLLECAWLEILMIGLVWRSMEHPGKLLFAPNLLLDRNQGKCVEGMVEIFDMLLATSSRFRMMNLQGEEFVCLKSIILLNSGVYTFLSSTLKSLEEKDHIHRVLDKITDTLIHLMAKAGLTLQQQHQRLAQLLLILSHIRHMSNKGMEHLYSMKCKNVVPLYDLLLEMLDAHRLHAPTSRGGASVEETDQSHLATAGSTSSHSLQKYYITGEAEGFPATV
Sequence of Estrogen receptor beta (Homo sapiens) (Q92731 whole entry, looked up, the tested form may be a part): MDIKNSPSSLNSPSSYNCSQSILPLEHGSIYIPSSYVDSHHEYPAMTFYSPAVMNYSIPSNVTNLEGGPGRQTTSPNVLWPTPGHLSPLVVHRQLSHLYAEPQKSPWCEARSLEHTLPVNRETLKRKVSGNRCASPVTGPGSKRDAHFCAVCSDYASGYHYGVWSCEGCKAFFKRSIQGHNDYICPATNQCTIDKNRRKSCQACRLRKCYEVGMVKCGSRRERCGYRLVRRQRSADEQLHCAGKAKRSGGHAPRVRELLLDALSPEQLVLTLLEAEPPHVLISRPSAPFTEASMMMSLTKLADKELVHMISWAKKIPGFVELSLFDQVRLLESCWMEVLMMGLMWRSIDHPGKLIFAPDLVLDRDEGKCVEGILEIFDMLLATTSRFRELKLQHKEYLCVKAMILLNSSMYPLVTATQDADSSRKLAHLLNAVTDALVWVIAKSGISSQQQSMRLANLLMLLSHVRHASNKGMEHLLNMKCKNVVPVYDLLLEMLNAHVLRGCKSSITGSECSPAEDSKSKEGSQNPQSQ
Sequence of zebrafish Thyroid Hormone Receptor beta (TRb), thrb (gene 30607) (Q9PVE4 whole entry, looked up, the tested form may be a part): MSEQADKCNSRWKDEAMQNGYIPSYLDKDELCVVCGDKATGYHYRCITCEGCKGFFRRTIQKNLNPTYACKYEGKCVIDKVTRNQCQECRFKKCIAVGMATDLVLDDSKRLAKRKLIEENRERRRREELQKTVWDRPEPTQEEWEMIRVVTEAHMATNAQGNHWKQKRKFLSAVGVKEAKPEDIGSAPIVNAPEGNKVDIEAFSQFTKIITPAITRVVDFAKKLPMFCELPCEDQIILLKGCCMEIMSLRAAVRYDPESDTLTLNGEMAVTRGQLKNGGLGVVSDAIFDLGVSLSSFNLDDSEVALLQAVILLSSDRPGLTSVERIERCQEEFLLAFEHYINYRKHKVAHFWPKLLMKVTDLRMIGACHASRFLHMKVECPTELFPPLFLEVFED
Sequence of GAL4 Transcription Factor (Internal Marker), GAL4 (gene 855828) (P04386 whole entry, looked up, the tested form may be a part): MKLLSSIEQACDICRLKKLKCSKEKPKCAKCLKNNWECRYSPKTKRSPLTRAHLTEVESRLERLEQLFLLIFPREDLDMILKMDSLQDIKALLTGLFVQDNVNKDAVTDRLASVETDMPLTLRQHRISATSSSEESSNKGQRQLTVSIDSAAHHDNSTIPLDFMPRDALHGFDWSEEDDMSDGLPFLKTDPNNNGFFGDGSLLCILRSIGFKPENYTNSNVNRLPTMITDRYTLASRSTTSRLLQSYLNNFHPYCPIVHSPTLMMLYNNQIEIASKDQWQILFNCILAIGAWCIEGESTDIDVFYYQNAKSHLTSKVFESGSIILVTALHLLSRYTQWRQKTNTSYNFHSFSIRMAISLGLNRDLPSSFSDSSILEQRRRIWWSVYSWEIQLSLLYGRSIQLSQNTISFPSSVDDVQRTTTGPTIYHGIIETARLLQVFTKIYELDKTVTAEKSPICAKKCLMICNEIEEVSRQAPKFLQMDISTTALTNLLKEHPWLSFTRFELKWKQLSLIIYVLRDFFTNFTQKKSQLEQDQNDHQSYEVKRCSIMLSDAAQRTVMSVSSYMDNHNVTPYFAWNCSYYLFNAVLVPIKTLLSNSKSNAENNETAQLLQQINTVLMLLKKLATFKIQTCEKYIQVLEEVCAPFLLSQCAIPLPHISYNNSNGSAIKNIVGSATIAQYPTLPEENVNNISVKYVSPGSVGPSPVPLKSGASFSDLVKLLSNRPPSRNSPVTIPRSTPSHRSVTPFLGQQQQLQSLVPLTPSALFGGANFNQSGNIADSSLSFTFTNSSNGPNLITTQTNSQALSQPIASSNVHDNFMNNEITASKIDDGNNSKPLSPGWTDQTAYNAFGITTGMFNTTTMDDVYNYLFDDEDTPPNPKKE

c1cc2ccc3cccc4ccc(c1)c2c34
AC50 [1]: 167 µM (active) and 27.8 µM (active)
outcome [2]: inactive
outcome [3]: inactive
AC50 [4]: 13.9 µM (active) and 25.4 µM (active)
outcome [5]: inactive
AC50 [6]: 39.9 µM (active) and 19.8 µM (active)
outcome [7]: inactive
AC50 [8]: 100 µM (active) and 37.1 µM (active)
outcome [9]: inactive
AC50 [10]: 65.9 µM (active) and 19.8 µM (active)
AC50 [11]: 5720 nM (active)
outcome [11]: inactive

Clc1ccc(C(c2ccccc2Cl)C(Cl)(Cl)Cl)cc1 (configuration not stated)
outcome [12]: inactive
outcome [13]: inactive
outcome [14]: inactive
AC50 [1]: 1.14 µM (active)
outcome [15]: inactive
outcome [3]: inactive
AC50 [4]: 656 nM (active)
AC50 [5]: 1.58 µM (active)
AC50 [6]: 858 nM (active)
AC50 [8]: 998 nM (active)
AC50 [11]: 824 nM (active)

C[C@]12CCC(=O)C=C1CC[C@@H]1[C@@H]2CC[C@]2(C)C(=O)CC[C@@H]12
outcome [12]: inactive
outcome [13]: inactive
outcome [14]: inactive
AC50 [1]: 12.9 nM (active) and 12 nM (active)
AC50 [15]: 19.2 nM (active)
outcome [15]: inactive
AC50 [16]: 2080 nM (active)
outcome [16]: inactive
AC50 [3]: 3130 nM (active)
outcome [3]: inactive
AC50 [4]: 9.2 nM (active) and 10.8 nM (active)
AC50 [5]: 28.2 nM (active) and 100 nM (active)
AC50 [17]: 379 nM (active)
outcome [17]: inactive
AC50 [6]: 19.2 nM (active) and 24 nM (active)
AC50 [8]: 58.9 nM (active) and 39.4 nM (active)
AC50 [10]: 10.2 nM (active) and 16.5 nM (active)
AC50 [11]: 552 nM (active)
outcome [11]: inactive

Reference: PubChem BioAssay (EPA / NIEHS)
